Test results: PubChem BioAssay (NCATS)
Values without a mark were called inactive. Inconclusive results are not listed. Where a call stands in place of a potency, no number is given. Activity calls are given as the source filed them. Calls follow the shape of the dose curve; as a rule, active = well fitted curve in the direction sought with a large enough effect; inconclusive = small, poorly fitted or top-dose-only effect, or another doubt; inactive = no such curve, though single readings can be large; an effect the other way counts as inactive or inconclusive.

Legend:
[1] = qHTS assay for measurement of the activity of small molecule inhibitors on Zika virus induced Caspase-3 activity in human astrocytoma cells (AID 1224859)
Outline: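 Human SNB-19 astrocytoma cells in RPMI 1640 with 10% FBS receive compound one hour ahead of Zika virus at 2 FFU/cell. After 6 h infection, caspase-3/7 activity is detected by Caspase-Glo luminescence.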

[2] = qHTS assay to identify small molecule inhibitors of chordoma cells - UCH-1 (AID 1259355); also: nearly all actives have a fitted effect of over 55% in size
Outline: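 800 cells/well, overnight attach; compounds pinned at 15 concs, then auranofin/camptothecin/doxorubicin/rubitecan/topotecan combo added; 48hr 37 C, 5% CO2; CellTiter-Glo, 30min RT, luminescence.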

[3] = qHTS assay to identify small molecule inhibitors of chordoma cells - UCH-2 (AID 1259356); also: series mostly up to about 46 µM
[4] = P-glycoprotein substrates identified in KB-8-5-11 adenocarcinoma cell line, qHTS therapeutic library screen (AID 1346987); also: series mostly up to about 44 µM; nearly all actives have a fitted effect of over 65% in size
Outline: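 Luminescence from CellTiter-Glo, read 5 min after addition, quantified survival of KB-8-5-11 (P-gp-overexpressing) cells exposed to compounds for 72 h. AC50 was derived from concentration-response curves.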

[5] = NS1 protein of Zika virus - qHTS assay to identify small molecule inhibitors in human HEK 293 cells (AID 1347053); also: series mostly up to about 46 µM; nearly all actives have a fitted effect of over 55% in size
Outline: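 In this cell-based screen, HEK 293 cultures received compound for one hour before Zika MR766 at MOI = 0.5. NS1 was quantified 24 hours later by TR-FRET, normalized to virus-free wells and infected wells.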

[6] = qHTS of pediatric cancer cell lines to identify multiple opportunities for drug repurposing: Primary screen for TC32 cells (AID 1347089); also: nearly all actives have a fitted effect of over 60% in size
Outline: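 A viability screen of TC32 cells was run over 48 h, with primary MIPE doses spanning 0.78 nM–46 µM and NPC doses 0.59 nM–46 µM. ATP luminescence (CellTiter-Glo) served as the read-out.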

[7] = qHTS of pediatric cancer cell lines to identify multiple opportunities for drug repurposing: Primary screen for DAOY cells (AID 1347090); also: series mostly up to about 46 µM; nearly all actives have a fitted effect of over 55% in size
Outline: (§1)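 Cell viability, CellTiter-Glo luminescence; 500-1,000 cells/well, 8- or 11-point titration, 48 h compound exposure at 37 degrees C, 5% CO2. Controls: DMSO neutral, bortezomib 2.3 µM final as positive.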

[8] = qHTS of pediatric cancer cell lines to identify multiple opportunities for drug repurposing: Primary screen for SJ-GBM2 cells (AID 1347091)
Outline: as §1

[9] = qHTS of pediatric cancer cell lines to identify multiple opportunities for drug repurposing: Primary screen for NB-EBc1 cells (AID 1347095)
Outline: (§2)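 Quantitative HTS format: each compound titrated (MIPE 11 points from 0.78 nM, NPC 8 points from 0.59 nM) onto cells plated 5 hours earlier. After 48 h at 37 degrees C, CellTiter-Glo luminescence was recorded.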

[10] = qHTS of pediatric cancer cell lines to identify multiple opportunities for drug repurposing: Primary screen for SK-N-MC cells (AID 1347093); also: potency is read from the fitted curve at half-maximal effect
Outline: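 Metabolically active cells were quantified by ATP-dependent luminescence (CellTiter-Glo, 15 min at room temperature) following 48 h treatment. Cells had been plated at 500-1,000 per well and settled for 5 h beforehand.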

[11] = qHTS of pediatric cancer cell lines to identify multiple opportunities for drug repurposing: Primary screen for BT-37 cells (AID 1347094); also: series mostly up to about 57 µM
Outline: as §2

[12] = qHTS of pediatric cancer cell lines to identify multiple opportunities for drug repurposing: Primary screen for A673 cells (AID 1347092); also: nearly all actives have a fitted effect of over 45% in size
Outline: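 Titration-based qHTS on A673 cells: MIPE compounds spanned 11 points (0.78 nM to 46 µM final), NPC compounds 8 points (0.59 nM to 46 µM final). Viability after 48 h was measured by ATP luminescence.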

Structure (SMILES)	outcome [1]	Potency [2]	Potency [3]	Potency [4]	Potency [5]	Potency [6]	Potency [7]	Potency [8]	Potency [9]	Potency [10]	Potency [11]	Potency [12]
C[C@H]1[C@H]2CC[C@H]3[C@@H]4CC=C5C[C@@H](N(C)C)CC[C@]5(C)[C@H]4CC[C@]23CN1C	inactive	inactive	inactive	inactive	inactive	inactive	inactive	inactive	inactive	–	–	–
CC(C(=O)O)c1cccc(Oc2ccccc2)c1 (stereo not given)	inactive	inactive	inactive	inactive	inactive	inactive	inactive	inactive	inactive	inactive	inactive	–
COc1cc(C(=S)N2CCOCC2)ccc1O	inactive	inactive	inactive	inactive	inactive	inactive	inactive	inactive	inactive	inactive	inactive	–
Cn1c(=O)c2[nH]c(Br)nc2n(C)c1=O	inactive	inactive	inactive	inactive	inactive	inactive	inactive	inactive	inactive	–	inactive	–
CC(=O)NCCCCCC(=O)O	inactive	inactive	inactive	inactive	inactive	–	inactive	inactive	inactive	inactive	inactive	inactive
C[N+]1(CC2COC(c3ccccc3)(C3CCCCC3)O2)CCCCC1 (stereo not given)	inactive	inactive	inactive	inactive	inactive	inactive	inactive	inactive	inactive	–	–	–
N#CCC(=O)NN	inactive	inactive	inactive	inactive	inactive	–	inactive	inactive	inactive	inactive	inactive	–
CCCCCCCCCCC[C@@H](C[C@@H]1OC(=O)[C@H]1CCCCCC)OC(=O)[C@H](CC(C)C)NC=O	inactive	inactive	inactive	inactive	inactive	inactive	inactive	–	–	–	inactive	–
Cc1nc(-c2ccc(Cl)cc2)oc1COC(C)(C)C(=O)O	inactive	inactive	inactive	inactive	inactive	–	inactive	inactive	inactive	inactive	inactive	inactive
COc1cc([C@H]2Oc3cc([C@H]4Oc5cc(O)cc(O)c5C(=O)[C@@H]4O)ccc3O[C@@H]2CO)ccc1O	inactive	inactive	inactive	inactive	inactive	–	inactive	inactive	inactive	33.5 µM (active)	inactive	–
